Among all 69,000 compounds or so, about 8,600 (12%) showed an effect of 50% or more. The full list was thinned out, with strong results kept by preference.
system: Plasmodium berghei; assay: Screen against P. berghei liver stage (PbLuc), transformed with Luciferase, at 10uM; format: functional, HepG2; details: tested at 10 uM

Structure (SMILES) | INHIBITION [%]
COCCN1CCC(CNc2cnc3ccccc3n2)CC1 | 46.1
c1ccc(-n2ncc(CNCC3CCCN3c3cccnn3)n2)cc1 (stereo not drawn) | 57.2
O=C(NC1CCN(c2ccccc2OC(F)F)C1)c1cccnc1 (stereo not drawn) | 27.5
Cc1nccc(-c2cccc(NCC(=O)N3CCCCCCC3)c2)n1 | 18.9
CNS(=O)(=O)c1cccc(C(C)NCc2ccccc2)c1 (stereo not drawn) | 11.8
CCc1ccc(CCC(=O)N2CCC(=O)Nc3cccnc32)cc1 | 70.3
COc1ccc2nc(C3CC3)cc(C(=O)NCC(=O)N(C)C)c2c1 | 13.9
CN(Cc1ncc(-c2ccccc2C(=O)O)s1)c1ncccn1 | 12
CCCn1nccc1-c1cc(C2CCN(C(C)=O)CC2)ccn1 | 12.3
O=C(NCCc1c[nH]cn1)c1ccccc1C1CCNC1 (stereo not drawn) | 24.4
COc1ccc(C(=O)N2CCCS2(=O)=O)cc1OC | 5.03
Cc1ccnc(OC[C@]23COC[C@H]2CN(C(=O)c2ncccn2)C3)n1 | 18.4
Cc1nn(C)c(C)c1C(C)NCc1ccc(OC(C)C)cc1 (stereo not drawn) | -37.7
Cc1n[nH]c(C2CN(C(=O)c3cc(Cl)c[nH]3)CCO2)n1 (stereo not drawn) | 31.6
CC(=O)N1CCCC(c2ccc(CO)c(-c3c(C)noc3C)n2)C1 (stereo not drawn) | 18.4
Cc1ccc(NC(=O)CN[C@H](C(N)=O)C(C)C)cc1F | 10.7
COCC(=O)N1CCOC2(CCCN(c3cnccn3)C2)C1 (stereo not drawn) | 52.3
C=Cc1ccc(C(=O)N2CCCC(Nc3ccccc3)C2)cc1 (stereo not drawn) | 50.3
COc1ncc(C2(O)CCN(Cc3cc(F)ccc3F)CC2)c(OC)n1 | 24.8
CCc1ccc(C(=O)N2CCCCC2Cn2cccn2)o1 (stereo not drawn) | -2.35
F[C@@H]1CN(CC2CC2)C[C@@H]1OCc1nc2ccccc2o1 | -3.5
CCCNC(=O)C(C)NC(=O)Nc1ccccc1SC(F)F (stereo not drawn) | 41.5
COc1ccc(C(=O)NC(CC(=O)O)c2cccs2)c(OC)c1 (stereo not drawn) | -5.25
Cc1cc(C)n(CC(=O)N2CCC(c3ccn4nccc4n3)CC2)n1 | 19.5
CCN1CCCc2cc(-c3cncn3C(C)CN3CCOCC3)ccc21 (stereo not drawn) | 27.6
O=C(c1ccccc1)N1CCC2(CCCN2c2ncccn2)CC1 | -22.1

Structure (SMILES) | INHIBITION [%]
CCc1nnsc1C(=O)NCc1nnc2n1CCCCC2 | 41.4
Cc1cc(N2CCN(C(=O)c3cc(Cl)c[nH]3)CC2)nc(N)n1 | 50.1
Cc1ccc(NC2CCN(C(=O)c3ccc4c(c3)CCC4)CC2)nn1 | 18.2
CSCCC(=O)N1CCCN(c2ccccc2C)CC1 | 34.1
Cn1cc(C2CCCN2Cc2csc(C3CCCC3)n2)cn1 (stereo not drawn) | 42
CN1CCN(C(=O)CCc2ccccc2)Cc2cccnc21 | -54.5
Cc1ccc(CN2C[C@@H]3CC[C@H]2CN(Cc2[nH]cnc2C)C3)o1 | 24.9
Fc1ccc(CN2CCO[C@H]3[C@H](OCc4ccncc4)CC[C@@H]32)cc1 | 92.8
CN(CC(N)=O)C(=O)c1cc(Cl)c(Cl)n1C | 8.4
NC(=O)C(NCCc1ccc(Cl)s1)c1ccccc1 (stereo not drawn) | -35.8
Cc1noc(C)c1CN1C[C@@H]2CCCO[C@@H]2[C@H](Nc2ccccn2)C1 | 16.4
O=C(NCCCn1cccn1)c1nc2ccccc2[nH]1 | 15.7
Cc1noc(C(C)N2CCN(CCc3ccncc3)CC2)n1 (stereo not drawn) | -11.9
NC(=O)N1CCCN(C2CCCCc3ccccc32)CC1 (stereo not drawn) | 13.7
c1ccc(C2CN(C3CC3)CC3(CCN(Cc4ncc[nH]4)CC3)C2)cc1 (stereo not drawn) | 53.3
Cn1cc(CN2C[C@@H]3COC[C@]3(C(=O)NCc3ccccn3)C2)cn1 | 13.7
COc1ccc(CNc2nncs2)cc1F | 8.05
COc1cc2c(cc1CNC(=O)C(C)n1ccnc1C(C)C)OCCO2 (stereo not drawn) | 42.3
c1cnc(N2CCCC3(COCCN(CC4CC4)C3)C2)nc1 (stereo not drawn) | -6.23
N#Cc1cccnc1N1CCCC(CO)(Cc2ccc(F)cc2)C1 (stereo not drawn) | 85.5
Cc1cc(CN(C)Cc2ncc(-c3cccs3)o2)no1 | 1.84
O=C1CCOC[C@]2(CN(Cc3ccccc3)C[C@H]2c2ccccc2F)N1 | 23.9
CC(C)(O)C1CCN(C(=O)Nc2nc(-c3ccccc3)ns2)CC1 | 58.9
CN1CCN(C(=O)[C@@H]2CN(C)C[C@]23COc2ccc(F)cc2C3=O)CC1 | 24.2
Cn1nc(CNC(=O)C2CCCCC2)cc1C1CC1 | 13.6
Cc1cnn(CC(=O)N2CCCN(c3ncccc3C#N)CC2)c1 | -14.7

Structure (SMILES) | INHIBITION [%]
O=C(CN1CCC(c2ccnn2CCO)CC1)NC1CCCC1 | -11.4
CN(C)C(=O)c1cc(-c2ccncc2)[nH]n1 | -8.28
OCCN1CCCC(c2nccnc2Oc2ccc(F)cc2)C1 (stereo not drawn) | 20.8
CNC(=O)CC1CC2(CCN(c3ncccn3)CC2)c2ccccc21 (stereo not drawn) | 55.6
O=C1CC(c2ccc(C(F)(F)F)cc2)c2c(n3ccsc3nc2=O)N1 (stereo not drawn) | 17
O=C1OCCN1CC(=O)N1C[C@@H]2CC[C@H]1CN(C(=O)c1ccccn1)C2 | 44.8
COc1ccc(CCC(=O)N(C)Cc2c(C)nn(C)c2C)cc1 | 40.9
O=C(C[C@@H]1COC[C@H]2CN(Cc3cccnc3)C[C@@H]12)N1CCOCC1 | 19.5
COc1ccc(C(=O)NS(=O)(=O)c2cc(Cl)sc2Cl)cc1OC(F)F | 27.7
CC(NC(=O)NCCC(=O)OC(C)(C)C)c1nncn1C (stereo not drawn) | 25.4
CC(C)(C)c1ccc(OCC(=O)O)c(CN2C[C@H]3CC(O)C[C@H]3C2)c1 (stereo partly drawn) | 40.55
Cc1ccc(CNC(=O)c2nn(C)c3c2CS(=O)(=O)CC3)o1 | 30.8
CC(C)CN1C(=O)C2(CCN(Cc3ccoc3)C2)c2ccccc21 (stereo not drawn) | 23.3
Cc1noc(-c2ccc(N3CCC(C(=O)N4CCCC4)CC3)nc2)n1 | 76.7
Cc1ccc(Oc2ncccc2C(=O)N(C)CCCN(C)C)c(C)c1 | 13.5
Cc1ccc2c(c1)C(NC(C)C)CC21CCNCC1 (stereo not drawn) | -46.4
Cc1ccc(C)c(NCc2nc3n(n2)CCCCC3)c1 | 17.6
O=C1N(Cc2ccc(F)c(F)c2)CCCC1(O)CNCc1ccccn1 (stereo not drawn) | 4.25
O=C(NCC1CC1)N1CCN(Cc2ccc3c(c2)OCCO3)CC1 | 13.9
O=C(COc1cccc(F)c1)N1C[C@@H](O)[C@H](N2CCOCC2)C1 | 32.3
O=C(CCc1cccc(C2CCNCC2)n1)N1CCCCC1 | -3.94
NC(=O)NCC(=O)N1C[C@@H]2CC[C@H]1CN(C1Cc3ccccc3C1)C2 | 21
Cn1cc(CN2CCCN(C(=O)c3ccc4ccccc4n3)CC2)cn1 | 52.35
CC(C)c1ccc(O)c(C(=O)NCc2cc[nH]n2)c1 | 12.8
CN(Cc1cc2n(n1)CCN(C(=O)[C@H]1CCCO1)C2)Cc1nccs1 | 50.3
CC(C)c1ccc(CC2(C)Cc3cc(CC(=O)O)ccc3O2)cc1 (stereo not drawn) | 20.85

Structure (SMILES) | INHIBITION [%]
c1cnn(-c2ccc(CCNC3CCN(C4CC4)C3)cc2)c1 (stereo not drawn) | 14.2
Cc1csc(N2CCN(C(=O)C3(C#N)CCCCC3)CC2)n1 | 24.635
CC(CCN(C)C)NC(=O)N1CCSC(C)(C)C1 (stereo not drawn) | 60.3
Cc1ccc(CNC(=O)c2cc(C)n(C)n2)o1 | 35.75
Cc1ncc2c(n1)CCCC2NC(=O)c1ccccc1C(=O)O (stereo not drawn) | 11.6
Cc1ccc(-c2cc(N)c(=O)n(CC(=O)NC3CCCCC3)n2)s1 | 55.2
OCCCNc1nc(O)c2c(n1)-c1ccccc1CC21CCCCC1 | 77.2
O=C(Nc1cn[nH]c1)NC1CCN(c2ccccc2OC(F)F)C1 (stereo not drawn) | 29.8
COc1ccc(CN2CCn3cc(CNC(=O)CC4CC4)nc3C2)cc1 | 40.4
Cc1cc(C)c(CNC(=O)NCCNc2cnccn2)c(=O)[nH]1 | 73
Cc1ccccc1CC1(C(=O)O)CCCN(c2ncccn2)C1 (stereo not drawn) | 8.64
CCc1ccccc1CNC(=O)CCc1cnn(C)c1 | 16.6
CC(C)N(C)Cc1cnc2n1CCN(CCc1ccccc1)C2 | 8.47
O[C@H]1CN(Cc2cc3ccccc3o2)CC[C@@]12CCCO2 | 15.9
Cc1cc(-c2cnn(CCNC(=O)c3cnn(C)c3)c2C2CC2)on1 | 10
Cc1oncc1C(=O)N1CCOCC2(CCN(c3ccccn3)C2)C1 (stereo not drawn) | 45.1
Cc1cnn(CCNCC(=O)N2CCN(c3ccccn3)CC2)c1 | -0.613
Cc1ccc(C2CSCCN2C(=O)c2ccnc(N(C)C)c2)o1 (stereo not drawn) | 12.3
CN(C)Cc1cn(CC2CCCN(c3nccc4occc34)C2)nn1 (stereo not drawn) | 34.9
COCCN1C[C@H]2[C@@H](C1)N(C(=O)c1cccc(OC)c1)CC[C@H]2OC | 9.63
COc1ccc(C(=O)N2CCN(c3cc(CCN)nc(C)n3)CC2)cc1 | 38.5
CS(=O)(=O)CCn1ccc(NC(=O)CCc2cccc(F)c2)n1 | 13.8
Cc1ccc2nc(C)cc(NCCNS(=O)(=O)c3cn(C)nc3C)c2c1 | 55.5
CC(C)OCCCNC(=O)CS(=O)(=O)Cc1ccc(C(C)(C)C)cc1 | -27.8
NC1CCN(C(=O)c2c(F)cccc2Br)CC1 | 28.7
